Avidin bead fluor = compound fluoresces at 488/530 nm on avidin beads; 0.38% of 220,000 active; compound fluorescence 488/530 nm, flow cytometry; active compounds read high; fluorescence (KMESF) at 10 µM; in the data active = fluorescence above about 47
RGS16-Gao = RGS16-Galphao interaction regulator (human); bead-based flow cytometry RGS16-Galphao binding, fluorescence; actives lie on both sides; binding response (% of control), % at 10 µM; 0.38% of 220,000 active; AID 1441; call rule not given here;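 also: Galphao activated by GDP with aluminum fluoride before binding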
RGS8-Gao reg = modulates binding of RGS8 to human Galphao; AID 1423; 0.34% of 220,000 active; response (percent of control binding), % at 10 µM; multiplexed bead flow cytometry; actives lie on both sides; P09471; in the data active = response below about 60% or above about 140%; inactive = in between;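 also: Galphao activated as the GDP aluminium fluoride complex binding bead-coupled RGS8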
RGS4-Gao reg = human RGS4-Galphao interaction regulation; Multiplexed bead flow cytometry, RGS4-Galphao binding; actives lie on both sides; AID 1415; binding response (% of control), % at 10 µM; 0.33% of 220,000 active; in the data active = binding response below about 49% or above about 150%; inactive = in between;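 also: fluorescent Galphao activated with aluminum fluoride binding bead-coupled RGS4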
GSH fluor = GSH bead compound fluorescence profile; GSH beads flow cytometry, compound fluorescence 488/530 nm; active compounds read high; fluorescence (KMESF) at 10 µM; 0.25% of 190,000 active; in the data active = fluorescence above about 89;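 also: glutathione beads carrying GST-tagged Bcl family fusion proteins plus one bare bead set; values are compound well signal with DMSO vehicle wells as background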
RGS7-Gao = modulates binding of RGS7 to human Galphao; P09471; Multiplexed bead flow cytometry; actives lie on both sides; binding response (% of control), % at 10 µM; 0.35% of 220,000 active; AID 1439; in the data active = binding response below about 49% or above about 150%; inconclusive = no clear call, values can overlap the other calls; inactive = in between;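 also: fluorescent Galphao held in activated GDP-AlF4 state binding bead-coupled RGS7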
Numbers without * were called inactive; ? = inconclusive; · = no result given; [ ] = another dose, or the depositor's remark. Most compounds without a hit are left out; they make up all but 1.2% or so of the library.

SMILES	Avidin bead fluor	RGS16-Gao	RGS8-Gao reg	RGS4-Gao reg	GSH fluor	RGS7-Gao
O=C(CCn1cccc1)Nc1ccc(OC(F)(F)F)cc1	14	101	98	99	8	96
CCO[C@@H]1OC(C(=O)N2CCN(Cc3ccc4c(c3)OCO4)CC2)=C[C@H](c2csc3ccccc23)[C@H]1CCCO	7	101	101	104	17	100
CC1=C/C(=N\NC(=S)Nc2cccnc2)CC(C)(C)C1	9	101	102	103	13	?
CCCCOCC(O)Cn1c(C)nc2ccccc21 (configuration not stated)	9	114	102	106	261*	102
Cn1c(=O)[nH]c(=O)c2[nH]c(NCCCN3CCOCC3)nc21	48*	121	95	109	26	105
CC1NC(=O)NC1CCCCC(=O)O (configuration not stated)	4	55	95	102	243*	102
Nc1[nH]nc2nc(N3CCCC3)nc(-c3ccccc3)c12	3	102	100	98	33	96
COCCNc1ccc(N2C(=O)CCCC2=O)cc1[N+](=O)[O-]	14	110	106	104	21	103
Cc1ccccc1N1CCN(S(=O)(=O)c2ccccc2)CC1	12	106	106	107	98*	104
O=C(O)CCCN1C(=O)C(=O)/C(=C(/O)c2ccccc2)C1/C=C/c1ccccc1 (configuration not stated)	21	105	103	101	12	98
Cc1cccc(Cn2c(=O)c3c(nc4n3CCN4Cc3ccco3)n(C)c2=O)c1	56*	102	102	101	23	110
COC(=O)C(C(=O)OC)c1ccccc1[N+](=O)[O-]	7	102	100	102	272*	100
COc1ccc(CCN(C)Cc2ccc(OC)c(OCc3ccccc3)c2)cc1OC	50*	106	106	106	32	127
O=C(Nc1ccccc1C(=O)NC(Cc1ccc(O)cc1)C(=O)O)c1ccccc1 (configuration not stated)	11	105	102	102	12	101
O=C(Nc1ccccc1Cl)Oc1ccc(-c2ccccc2)cc1	10	101	96	97	·	?
O=C(Cc1ccccc1[N+](=O)[O-])NCc1ccc(Cl)cc1Cl	6	91	98	102	10	103
COc1ccc(Cc2noc(COc3ccc(Cl)cc3)n2)cc1	11	100	99	98	92*	100
O=c1cc(-c2ccccc2)[nH]n1-c1nc2ccccc2[nH]1	50*	90	96	94	25	106
COc1ccccc1N1CCN(C(=O)CSc2nc(C)c(Cc3ccccc3)c(=O)[nH]2)CC1	78*	104	101	108	15	123
CCOC(=O)C1CCCN(C(=O)C(C)Oc2ccc(Cl)cc2Cl)C1 (configuration not stated)	7	105	102	101	38	102
CCOC(=O)c1cnn2c1[nH]c(=O)c1ccccc12	96*	110	101	110	49	124
O=C(COc1ccc2c(c1)OCO2)NC12CC3CC(CC(C3)C1)C2	27	104	101	104	25	117
COc1ccc(-c2cc(C(=O)Nc3c(C)nn(Cc4ccc(Cl)cc4)c3C)no2)cc1	50*	165	111	146	49	135
Cc1cc(C(=O)OCC(=O)NC(C)C)c(C)o1	7	100	102	101	269*	102
CCOC(=O)C(NC(=O)CC)(Nc1nc2c(s1)CCCC2)C(F)(F)F (configuration not stated)	7	111	106	116	156*	107
CC(C)c1ccc(NC(=O)NN2CCOCC2)cc1	6	96	101	100	21	94
Cc1occc1-c1nnc(SCCCC(=O)c2ccc(F)cc2)n1C	8	93	100	96	259*	95
COc1ccc(CC(=O)N2CCCc3ccccc32)cc1OC	10	85	96	100	34	101

Source: PubChem (NMMLSC)
